Sampled rows, rich in hits. Any-hit rate of the full collection: about 12%.
TDP1 inh: TDP1 (human) enzyme inhibition | Q9NUW8 | recombinant TDP1, AlphaScreen DNA substrate cleavage | Potency, µM (series often up to 130 µM), actives largely listed as inhibitors | 350,000 compounds, 0.28% hits | AID 485290; further: nearly all actives have a fitted effect of over 40% in size
Target sequence (Q9NUW8 whole entry, looked up): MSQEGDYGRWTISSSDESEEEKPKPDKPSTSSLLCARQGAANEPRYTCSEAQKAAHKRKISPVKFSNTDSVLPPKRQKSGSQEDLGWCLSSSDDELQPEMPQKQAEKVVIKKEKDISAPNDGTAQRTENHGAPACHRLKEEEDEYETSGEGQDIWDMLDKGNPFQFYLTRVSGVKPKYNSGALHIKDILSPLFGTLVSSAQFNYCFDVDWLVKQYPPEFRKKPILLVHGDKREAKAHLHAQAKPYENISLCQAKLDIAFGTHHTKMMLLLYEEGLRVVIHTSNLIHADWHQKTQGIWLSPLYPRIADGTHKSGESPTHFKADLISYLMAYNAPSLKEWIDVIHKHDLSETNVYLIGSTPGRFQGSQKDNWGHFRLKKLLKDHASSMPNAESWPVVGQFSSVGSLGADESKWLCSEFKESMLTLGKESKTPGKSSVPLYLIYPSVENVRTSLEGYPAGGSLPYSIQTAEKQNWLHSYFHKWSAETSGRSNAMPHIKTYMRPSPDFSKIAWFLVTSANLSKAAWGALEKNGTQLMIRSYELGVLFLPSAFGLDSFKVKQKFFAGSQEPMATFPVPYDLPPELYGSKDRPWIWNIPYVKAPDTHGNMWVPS
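Steps: enzyme plus compound, 15 min RT; add biotin/phosphotyrosine-FITC oligonucleotide (15 nM final), react 5 min; add donor/acceptor beads (10 ug/ml final), 10 min; read AlphaScreen. Tdp1 at 1 nM final.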
JMJD2A Tudor inh: inhibitors of human JMJD2A Tudor domain; O75164; AlphaScreen JMJD2A-Tudor / H3K4me3 peptide binding; Potency, µM (series often up to 114 µM), hits mostly inhibitors; 390,000 compounds, 4.4% hits; AID 504339; further: nearly all actives have a fitted effect of over 50% in size
HP1b binding inh: inhibitors of HP1-beta chromodomain binding to methylated histone tails; P83916; AlphaScreen HP1-beta / biotin-H3K9me3 peptide binding; Potency, µM (highest dose often 114 µM), usual class: inhibitors; 390,000 compounds, 0.56% hits; further: nearly all actives have a fitted effect of over 70% in size
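AlphaScreen: HP1-beta (50 nM) preformed 30 min with biotin-H3(1-18)K9me3 peptide (50 nM) in PBS pH 7.4, 0.01% Tween-20. Compound added for 30 min at RT, then streptavidin donor/nickel chelate acceptor beads (10 ug/mL) for 30 min.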
Sfp inh: inhibitors of Bacillus subtilis Sfp phosphopantetheinyl transferase; Q9F4F7; Biochemical Sfp PPTase activity, qHTS; Potency, µM, usual class: inhibitors; 310,000 compounds, 3.5% hits;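 further: the enzyme is Sfp with the accession as filed and its product quenches rhodamine fluorescence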
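Reaction rates are the 30-min fluorescence difference (ex 525, em 598 nm) in wells containing 15 nM Sfp, 5 uM rhodamine-CoA and 12.5 uM BHQ-2-YbbR at pH 7.6 with 10 mM MgCl2.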
G9a block: G9a (human) methyltransferase inhibition. Potency, µM (titrated, usually from 102 µM), actives largely listed as inhibitors. AID 504332. G9a H3K9 monomethylation, AlphaScreen, 2 h. 350,000 compounds, 8.8% hits; further: nearly all actives have a fitted effect of over 75% in size
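G9a (20 nM) was preincubated 15 min with compound, then reacted 2 h at room temperature with 500 nM biotin-H3K9 peptide and 20 µM SAM. Monomethyl-H3K9 detected by AlphaScreen using anti-H3K9me1 antibody.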
BAZ2B block: blocks human BAZ2B; AlphaScreen BAZ2B-H3K14Ac peptide displacement; Potency, µM (top dose mostly 114 µM), actives largely listed as inhibitors; 360,000 compounds, 4.4% hits; AID 504333; further: nearly all actives have a fitted effect of over 60% in size
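Compounds, titrated to a top concentration of 110 uM, were incubated 30 min at room temperature with preformed BAZ2B/acetyl-K14 H3 peptide complex (50 nM each). Proximity signal was measured by AlphaScreen after 20 min with beads.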
Each line names hits and unclear results; the compound was inactive in the other large screens; ! = a repeat was not active. The call rests on the fitted dose curve; in most records, active means well fitted curve in the direction sought with a large enough effect; inconclusive means small, poorly fitted or top-dose-only effect, or another doubt; inactive means no such curve, though single readings can be large; an effect the other way counts as inactive or inconclusive.

Cc1ccc2c(c1)c1nnc(SCC(=O)Nc3ccc(N(C)C)cc3)nc1n2CC(=O)O	JMJD2A Tudor inh inconclusive, Sfp inh 79µM, G9a block 25µM, BAZ2B block inconclusive
O=S(=O)(c1cccc(C(F)(F)F)c1)N1CCN(CC(O)COCc2ccccc2)CC1 (stereo not drawn)	JMJD2A Tudor inh 13µM, HP1b binding inh inconclusive (no result: Sfp inh, G9a block, BAZ2B block)
COc1cccc(NC(=O)CN(C)C(=O)c2ccc(-c3cccc(C(F)(F)F)c3)o2)c1	none (no result: Sfp inh)
CCNC(=S)N=Nc1c(O)n(Cc2ccc(Cl)cc2)c2ccccc12	JMJD2A Tudor inh inconclusive, HP1b binding inh inconclusive, Sfp inh inconclusive, G9a block inconclusive, BAZ2B block inconclusive
Cc1ccc2[nH]c3c(c2c1)CN(C(=O)CN1CCN(c2ccccn2)CC1)CC3	G9a block 20µM, BAZ2B block 50µM
Cc1nc(C)c(C(=O)OCC(=O)NCCc2ccc(F)cc2)s1	G9a block 39.8µM (no result: Sfp inh)
COc1cc(OC)cc(C(=O)c2c(C)c(C#N)c3ccccn23)c1	none (no result: TDP1 inh)
COC(=O)C1=C(CN2CCc3ccccc32)NC(=O)NC1c1cc(C)ccc1C (stereo not drawn)	JMJD2A Tudor inh inconclusive, Sfp inh inconclusive, G9a block inconclusive, BAZ2B block 50µM
O=C(CSc1ncn[nH]1)N1N=C2/C(=C\c3ccco3)CCCC2C1c1ccco1 (stereo not drawn)	none (no result: TDP1 inh, Sfp inh, G9a block, BAZ2B block)
Clc1cccc(OCCOCCN2CCNCC2)c1Cl	none (no result: TDP1 inh, Sfp inh, G9a block, BAZ2B block)
COc1ccc(NC(=S)NCCc2c[nH]c3ccccc23)c(OC)c1	G9a block 50.1µM, BAZ2B block 44.7µM
O=C1CC(N2CCCc3ccccc32)C(=O)N1c1ccccc1 (stereo not drawn)	G9a block 40µM
COc1ccccc1N1CCN(C(=O)C(C)CS(=O)(=O)c2ccc3c(c2)NC(=O)CS3)CC1 (stereo not drawn)	G9a block inconclusive, BAZ2B block 56µM
COc1ccccc1C(=O)Nc1cc(Cl)ccc1O	G9a block 56µM
Oc1ccccc1/C=N/n1cnnc1	JMJD2A Tudor inh 79µM, G9a block 50µM
CC1CCCN(c2nc3ccccc3nc2C(C#N)S(=O)(=O)c2cccs2)C1 (stereo not drawn)	JMJD2A Tudor inh inconclusive, G9a block inconclusive, BAZ2B block inconclusive
Cc1ccc(C(=O)C2=C(O)C(=O)N(CCCN3CCOCC3)C23C(=O)N(C)c2ccccc23)o1 (stereo not drawn)	G9a block inconclusive
CC(=O)Nc1ccc(NS(=O)(=O)c2ccccc2)cc1	none
CC1(C)CC(NS(=O)(=O)c2ccc(Cl)cc2)CC(C)(C)N1	none (no result: TDP1 inh)
N#C/C(=C\c1ccc(-c2cc(Cl)ccc2Cl)o1)C(=O)Nc1ccccc1C(=O)O	JMJD2A Tudor inh inconclusive, HP1b binding inh inconclusive, G9a block inconclusive, BAZ2B block inconclusive (no result: Sfp inh)
Oc1cccc(C=Nc2cccc3ccccc23)c1O	JMJD2A Tudor inh 14µM, HP1b binding inh inconclusive, Sfp inh 13µM, BAZ2B block 45µM (no result: G9a block)
O=C(Nc1ccc(O)cc1C(=O)O)c1cccs1	G9a block inconclusive
COc1ccc(N2CC(NC(=O)C3CCCCC3)CC2=O)cc1 (stereo not drawn)	none (no result: Sfp inh)
Cc1cc(OCC(=O)N2CCC(O)CC2)c2c(C)cc(=O)oc2c1	none
O=C(NCc1ccco1)C1Cc2ccccc2CN1S(=O)(=O)c1ccccc1F (stereo not drawn)	JMJD2A Tudor inh 40µM, HP1b binding inh inconclusive (no result: TDP1 inh, Sfp inh, G9a block, BAZ2B block)
O=[N+]([O-])c1ccc(S(=O)(=O)N(CCCN2CCOCC2)Cc2cccs2)cc1	JMJD2A Tudor inh 79µM, G9a block 35µM, BAZ2B block 50µM
CC1=C(C(=O)Nc2ccc(Cl)cc2)C(c2ccncc2)C(C#N)=C(SCC(N)=O)N1 (stereo not drawn)	Sfp inh 89µM, G9a block inconclusive
CCCCN(C(=O)c1ccc(-c2ccc(Cl)cc2)o1)c1c(N)n(CCC)c(=O)[nH]c1=O	G9a block 8.9µM (no result: Sfp inh)
CCOC(=O)C(C)Sc1nc2c(c(-c3cccs3)c1C#N)CCC2 (stereo not drawn)	Sfp inh 50µM
CCCN1CCN(CC(=O)Nc2nnc(CC)s2)CC1	JMJD2A Tudor inh 7.08µM (no result: G9a block)
O=C(Nc1cccc(C(=O)N2CCCC2)c1)C1CCC1	none (no result: TDP1 inh, Sfp inh, G9a block, BAZ2B block)
CCCC(O)C(CC)CO (stereo not drawn)	none (no result: JMJD2A Tudor inh, HP1b binding inh, BAZ2B block)
Nc1nc(-c2ccc(F)cc2)cs1	G9a block 44.7µM, BAZ2B block inconclusive
CN(C)c1ccc(C=c2c3ccccc3n3c2cc(-c2ccc(Cl)cc2)[n+]3C)cc1	JMJD2A Tudor inh 44.7µM, HP1b binding inh 12.6µM (no result: TDP1 inh, Sfp inh, G9a block, BAZ2B block)
CCn1c(Cc2ccccc2)nnc1SCC(=O)Nc1ccc(N)cc1	G9a block 50µM
CCn1c(-c2ccccc2)c[nH]c1=S	JMJD2A Tudor inh 8.9µM, HP1b binding inh inconclusive, G9a block inconclusive
Cc1cc2nnc(SC3CCOC3=O)n2c2ccccc12 (stereo not drawn)	JMJD2A Tudor inh 10µM, G9a block 10µM
O=C1[C@H](Cc2ccccc2)NCC=CC[C@@H](c2ccc(Cl)cc2)N1Cc1ccccc1	none (no result: TDP1 inh, Sfp inh, G9a block, BAZ2B block)
CCCSc1nnc2n(-c3cccc(C)c3)c(=O)c3c4c(sc3n12)CCCC4	none (no result: TDP1 inh, Sfp inh)
O=C(Nc1cc([N+](=O)[O-])ccc1N1CCCC1)c1cccs1	BAZ2B block inconclusive
Clc1cccc(Nc2nc(N3CCOCC3)nc(N3CCOCC3)n2)c1	G9a block 50µM
O=C(/C=C/c1ccc(I)cc1)c1ccc(B(O)O)cc1	none (no result: JMJD2A Tudor inh, HP1b binding inh, G9a block, BAZ2B block)
COC1C(O)C(CO)OC1n1cnc2c(=O)[nH]c(N)nc21 (stereo not drawn)	none (no result: JMJD2A Tudor inh, HP1b binding inh, G9a block, BAZ2B block)
COC(=O)c1ccc(C(=O)Nc2ccc(N)cc2N)cc1	G9a block 45µM, BAZ2B block inconclusive
Cc1cc(NS(=O)(=O)c2ccc(NC(=O)c3ccccc3F)cc2)nc(C)n1	none (no result: Sfp inh)
CC(C)=NNc1nc(-c2ccc(N3C(=O)CCC3=O)cc2)cs1	Sfp inh 20µM, G9a block inconclusive, BAZ2B block inconclusive
COc1ccc2[nH]c3c(c2c1)CCN1C(=O)N([C@@H](C)C(=O)NCCc2ccc(F)cc2)C(=O)[C@]31C	JMJD2A Tudor inh inconclusive, G9a block 50µM, BAZ2B block inconclusive (no result: TDP1 inh)
Cc1ccc(NC(=O)c2cccc(N3CCCS3(=O)=O)c2)cc1	none (no result: Sfp inh)
O=C(c1cc(C(F)(F)F)cc(C(F)(F)F)c1)N1CCC2(CC1)CN(c1ncccn1)C2	none (no result: TDP1 inh, JMJD2A Tudor inh, HP1b binding inh, BAZ2B block)
CCCCCc1cc(=O)oc2c(C(CCN3CCCC(C)C3)c3ccc4c(c3)OCO4)c(OC)cc(OC)c12 (stereo not drawn)	JMJD2A Tudor inh inconclusive, G9a block inconclusive, BAZ2B block 31.6µM (no result: TDP1 inh)
Oc1ccc(/C=C/c2cc(O)cc(O)c2)cc1	G9a block 7.9µM!
COc1ccc2c(c1)-c1nc(/N=C/c3ccc(O)cc3)sc1CC2	JMJD2A Tudor inh inconclusive, G9a block inconclusive, BAZ2B block 50µM
